Hits are enriched below; roughly 3.5% of the tested compounds scored in any of these assays.
KCNK3 block: human KCNK3 channel inhibition, primary screen; O14649; CHO-KCNK3 thallium flux, FluxOR fluorescence; hits give low values; B-score at 10 µM; hit rate 0.84% among 340,000;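 active = B-score under library mean minus 4 SD, starting fluorescence ratio at most library mean plus 5 SD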;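 note: more negative B-score means stronger inhibition of thallium flux through KCNK3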
Target sequence (O14649 whole entry, looked up): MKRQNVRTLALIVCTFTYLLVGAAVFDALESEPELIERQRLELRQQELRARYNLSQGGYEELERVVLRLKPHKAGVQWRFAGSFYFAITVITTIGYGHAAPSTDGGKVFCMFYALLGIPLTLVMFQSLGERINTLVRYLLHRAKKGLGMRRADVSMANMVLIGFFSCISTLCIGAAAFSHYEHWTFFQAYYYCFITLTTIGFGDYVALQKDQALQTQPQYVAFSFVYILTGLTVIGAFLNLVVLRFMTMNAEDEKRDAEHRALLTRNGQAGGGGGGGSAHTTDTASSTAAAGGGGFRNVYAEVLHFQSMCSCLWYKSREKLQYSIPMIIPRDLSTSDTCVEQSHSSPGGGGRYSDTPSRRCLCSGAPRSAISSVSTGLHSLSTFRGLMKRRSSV
Kir21 block: inhibitors of mouse Kir2.1 inward-rectifier potassium channel; P35561; hit rate 0.85% among 310,000; B-score at 10 µM; HEK293-Kir2.1, FluxOR thallium flux fluorescence; hits give low values; AID 1672;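 active = fluorescence ratio B-score at or below minus 3 SD of library scores, with starting-brightness B-score within 2 SD, cut at about -4.2 in these data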;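 note: channel flux triggered by added potassium and thallium sulfate stimulus; B-score of peak minus minimum fluorescence over baseline after thallium stimulus; more negative B-score means stronger Kir2.1 block with less thallium influx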
KCNK9 block: human KCNK9 channel inhibition; HEK293 KCNK9, FluxOR thallium flux fluorescence; hits give low values; B-score at 10 µM; hit rate 1.2% among 310,000;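 active = ratio B-score over 3 SD below the library mean, with starting fluorescence within 5 SD of its mean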;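 note: negative B-score means less thallium flux so channel inhibition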
TMEM16A inh: inhibitors of mouse TMEM16A calcium-activated chloride channel | Q8BHY3 | HEK293 TMEM16A/YFP iodide influx fluorescence, ionomycin | normalized B-score (activity score, 25-100; higher = stronger inhibition) at 10 µM | hit rate 1.2% among 310,000 | AID 588511;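 active = ratio plate-corrected score three or more library SD toward inhibition, starting fluorescence score within five deviations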;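 note: score derived from kinetic fluorescence span divided by baseline fluorescence per well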
TMEM16A act: mouse TMEM16A channel activation, primary screen. Q8BHY3. HEK293 TMEM16A/YFP-H148Q/I152L, iodide quench fluorescence; hits give low values. B-score at 10 µM. hit rate 0.3% among 340,000. AID 623877;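 active = fluorescence-ratio B-score plate-corrected deviation score at least 3 library SD below zero, with starting fluorescence score within 5 deviations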;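 note: channel opened by trigger with iodide after compound preincubation; score built on the fluorescence ratio of max minus min over baseline; more negative score means more quench and so TMEM16A activation or potentiation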
KCNK3 confirm: confirmation of human KCNK3 two-pore domain potassium channel inhibitors; shares compounds with KCNK3 block; CHO-KCNK3 thallium flux, FluxOR fluorescence; 0% buffer, 100% carvedilol maximal block; ratio percent of control, % at 10 µM; hit rate 99% among 2,400; AID 651638;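 active = ratio percent of control, averaged over triplicates, above buffer control mean plus 5 SD, cut at about 64% in these data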;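 note: ratio is the fluorescence rise from min to max over baseline after thallium stimulus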
KCNK3 uninduced: KCNK3 inhibitor counter-screen hit in non-induced cells; non-induced KCNK3 parental cells, FluxOR thallium flux; hits give low values; thallium flux ratio (lower = more inhibition) at 10 µM; hit rate 40% among 2,400; AID 651747; shares compounds with KCNK3 block;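 active = thallium flux ratio, averaged over three wells, more than 5 SD below the buffer control mean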;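 note: host cells are CHO cells without KCNK3 induction; ratio is peak minus trough fluorescence over baseline then normalized to buffer controls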
Active calls of the source: *; i = inactive; / = no result given.

SMILES | KCNK3 block | Kir21 block | KCNK9 block | TMEM16A inh | TMEM16A act | KCNK3 confirm | KCNK3 uninduced
O=C(NC1CC2CCCC(C1)N2C(=O)Nc1ccc(Cl)c(C(F)(F)F)c1)C1CC1 (stereo not drawn) | i | 1.33 | i | i | i | / | /
COc1cc(/C=N\NC(=O)c2ccc(-c3ccccc3)cc2)ccc1OCC(N)=O | i | 0.24 | i | i | i | / | /
COc1ccc(NS(=O)(=O)c2ccc(Cl)c(NC(=O)c3ccccc3F)c2)cc1 | i | / | / | / | i | / | /
CC1CCCCN1C(=O)C1CCCN(S(=O)(=O)c2cccc3nsnc23)C1 (stereo not drawn) | i | 1.46 | i | i | i | / | /
O=[N+]([O-])c1ccc(COc2ccc(CN3CCOCC3)cc2)cc1 | i | / | / | / | / | / | /
CCN1CCSc2ccc(C(=O)NCc3cc(Br)ccc3OC)cc21 | i | 0.22 | -7.01* | i | i | 92.0* | i
COc1ccccc1N1CCN(C(=O)c2ccc3c(c2)NC(=O)C(CSCc2ccccc2C)N3)CC1 (stereo not drawn) | / | -0.15 | i | i | / | / | /
Cc1cccc2c1-c1sc(C(=O)N3CCc4ccccc4C3)cc1CO2 | -8.74* | 0.57 | i | i | i | 87.3* | 0.139*
CCOc1ccccc1CN1C(=O)C2(OCCO2)c2ccccc21 | -9.67* | -0.59 | i | i | i | 108.3* | i
Cc1cc(NC(=O)c2cc3cccc([N+](=O)[O-])c3[nH]2)ccc1F | -13.2* | 0.05 | i | i | i | 126.0* | 0.144*
COc1ccc(S(=O)(=O)N(C)CC(=O)N2CCC(C(N)=O)CC2)cc1Cl | i | 0.03 | i | i | i | / | /
CCCOC(=O)/C(=C\C=C\c1ccccc1)NC(=O)c1ccccc1 | -10.1* | 0.49 | i | i | i | 147.3* | 0.148*
Cc1cc(/C=C2\SC(=S)NC2=O)c(C)n1-c1cccc(O)c1 | -8.88* | -2.68 | -7.3* | i | i | 112.7* | 0.147*
Cc1ccc(C)c(NC(=O)c2cccc(Oc3ccc([N+](=O)[O-])cc3Cl)c2)c1 | i | -0.01 | i | i | i | / | /
CCCn1c(=O)c(C(=O)NCCc2ccc(OC)c(OC)c2)c(O)c2ccccc21 | -10.6* | -0.6 | i | i | i | 107.0* | 0.159*
Cc1nn(CCCC(=O)Nc2cc(Oc3ccc(F)cc3)cc([N+](=O)[O-])c2)c(C)c1[N+](=O)[O-] | -8.88* | -0.55 | i | i | i | 124.7* | i
COc1ccc(C2CC(=O)C=C(NCCC(C)C)C2)cc1 (stereo not drawn) | -22.2* | 1.6 | i | i | i | 111.3* | i
Cc1ccccc1Oc1cc(NC(=O)CCCn2nc(C)c([N+](=O)[O-])c2C)cc([N+](=O)[O-])c1 | -9.28* | 1.28 | i | i | i | 119.0* | i
N#CC1=C(N)NC(SCc2ccc(Br)cc2)=C(C#N)C12CCCCC2 | -11.7* | 0.02 | -6.84* | 100* | i | 125.7* | 0.129*
CC(C)Cc1nc(N2CCCCC2)c(C#N)c2c1CCC2 | -9.61* | 0 | i | i | i | 97.7* | i
CCOC(=O)c1c(CSCc2ccccc2)oc2ccc(O)c(CN(C)C)c12 | -9.28* | -2.78 | i | i | i | 122.7* | i
O=C(C1CC(c2ccccc2O)=NO1)N1CCc2ccccc2C1 (stereo not drawn) | -9* | 0.12 | i | i | i | 99.3* | i
CCCN(CC(=O)Nc1ccccc1OC)C(=O)CCC(=O)c1ccc(OCC)cc1 | i | / | / | / | i | / | /
COc1ccc(Br)cc1CNC(=O)c1ccc2c(c1)N(C)CCS2 | -10.3* | -1.8 | i | i | i | 106.0* | i
Cc1[nH]nc(C(=O)NN=Cc2ccccc2Cl)c1N=NN(C)C | i | / | / | / | i | / | /
SMILES | KCNK3 block | Kir21 block | KCNK9 block | TMEM16A inh | TMEM16A act | KCNK3 confirm | KCNK3 uninduced
COc1ccc(CN(C(=O)c2cc(=O)c3ccccc3o2)C2CCS(=O)(=O)C2)cc1OC (stereo not drawn) | i | 0.42 | i | i | i | / | /
O=C(NC(=S)N1CCCCCC1)c1ccc(Cl)cc1Cl | i | -0.68 | i | i | i | / | /
CCN(c1ccccc1)S(=O)(=O)c1ccc(Cl)c(C(=O)NC2CCN(Cc3ccccc3)CC2)c1 | i | / | / | / | i | / | /
Cc1ccc(CSc2[nH]c(=O)ncc2C)cc1 | i | 0.55 | i | i | i | / | /
CCOC(=O)c1ccccc1NC(=O)COC(=O)CC1CCCCC1 | -9.68* | -0.62 | i | i | i | 105.3* | 0.151*
COc1cc(C(=O)N/N=C/c2ccc3c(c2)c2ccccc2n3C)ccc1O | -11.1* | 2.21 | i | i | i | 99.7* | i
Cc1ccc(S(=O)(=O)NNC(=O)CCC(=O)Nc2ccccc2Cl)cc1 | i | 1.48 | i | i | i | / | /
CC(C)(C)OC(=O)N/N=C/c1cccn1-c1ccc([N+](=O)[O-])cc1 | i | -1.34 | i | i | i | / | /
CN(C)CCn1c(SCc2ccccc2C#N)nc2c(sc3ccccc32)c1=O | -10.1* | 0 | i | i | i | 106.7* | 0.157*
OC1CCCN(c2c3c(nc4cc(-c5cccc(Cl)c5)nn24)CCC3)C1 (stereo not drawn) | -10.5* | -0.12 | i | i | i | 92.7* | i
CC(C)c1nc(SCC(=O)Nc2ccc(N(C)C)cc2)c2ccccc2n1 | i | -1.26 | i | i | i | / | /
C=C(c1cn(C(C)=O)c2ccccc12)c1cn(C(C)=O)c2ccccc12 | -11.8* | / | / | / | i | 61.7* | 0.151*
COc1ccc(C2=NS(=O)(=O)N(C)C(C(=O)Nc3cc(C)ccc3O)=C2)cc1OC | -9.23* | 0.28 | i | i | i | 95.3* | i
FC(F)Sc1ccc(NC(=S)NC2CCCCC2)cc1 | -10.3* | 0.78 | i | i | i | 104.0* | i
CCC1(C)Cc2sc3c(=O)[nH]c(=S)[nH]c3c2CO1 (stereo not drawn) | i | 0.99 | i | i | i | / | /
COc1ccc(-c2onc(C)c2-c2cscn2)c(O)c1 | i | -2.43 | i | i | i | / | /
CC1CN(Cc2ccco2)C(=S)NC1=O (stereo not drawn) | i | / | / | / | i | / | /
COc1ccc(Cl)cc1C(=O)NCCCSc1ccccc1 | -9.17* | -0.32 | i | i | i | 112.3* | 0.155*
COc1ccc(C(=O)OCCOc2ccccc2C(C)=O)c(O)c1 | -9.77* | 0.41 | i | i | i | 119.3* | 0.137*
